In the supplement of paper PMC9262897, “Low-cost anti-mycobacterial drug discovery using engineered E. coli” (Nature Communications, 2022):
Counter-ions that a name gives are not always drawn. ± gives the standard deviation of the averaged measurements.

Test system: E. coli TESEC Mtb Alr
Experiment: growth (OD600 after 10 h); higher = more growth (less inhibition)
Conditions: arabinose 10000000 nM; compound 0.1 mM; raw OD600 reference: median of DMSO wells […], cell-free background 0.052
Procedure: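 TESEC Mtb Alr E. coli (ΔaraC ΔtolC ΔentC Δalr ΔdadX, arabinose-inducible Mtb Alr) or the Alr+ wild-type control strain, grown in defined M9-fructose medium without D-alanine in 96-well plates with Prestwick library compounds at 0.1 mM and 1% DMSO. Low Alr induction is 0.1 µM arabinose and high induction is 10 mM arabinose.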

SMILES | growth
CN(C)CCN(Cc1ccc(Cl)cc1)c1ccccn1 [Chloropyramine hydrochloride] | 0.314 ± 0.012
O=C1NCCN1CCN1CCC(c2cn(-c3ccc(F)cc3)c3ccc(Cl)cc23)CC1 [Sertindole] | 0.0524 ± 0.00098
O=C1NCC2(CCN(CCc3ccccc3)CC2)O1 [Fenspiride hydrochloride] | 0.336 ± 0.0092
CC(C)[C@H]1CC[C@H](C(=O)N[C@H](Cc2ccccc2)C(=O)O)CC1 [Nateglinide] | 0.284 ± 0.009
CCOC(=O)[C@H](CCc1ccccc1)N[C@@H](C)C(=O)N1CCC[C@H]1C(=O)O [Enalapril maleate] | 0.355 ± 0.017
CC1(C)O[C@@H]2[C@@H](CO[C@@]3(COS(N)(=O)=O)OC(C)(C)O[C@@H]23)O1 [Topiramate] | 0.302 ± 0.0096
c1ccc2c(c1)CCCc1cc(NCCN3CCOCC3)nnc1-2 | 0.328 ± 0.03
CC[C@@H]1C(=O)OC[C@@H]1Cc1cncn1C [Pilocarpine nitrate] | 0.319 ± 0.044
Cn1ccnc1S [Methimazole] | 0.323 ± 0.009
NC[C@H]1O[C@H](O[C@H]2[C@H](O)[C@@H](O[C@H]3O[C@H](CO)[C@@H](O)[C@H](N)[C@H]3O)[C@H](N)C[C@@H]2N)[C@H](N)C[C@@H]1O [Tobramycin] | 0.0502 ± 0.001
O=C1C(CC[S+]([O-])c2ccccc2)C(=O)N(c2ccccc2)N1c1ccccc1 (stereo not given) [Sulfinpyrazone] | 0.33 ± 0.011
C=C1/C(=C\C=C2/CCC[C@]3(C)[C@@H]([C@H](C)CCCC(C)C)CC[C@@H]23)C[C@@H](O)C[C@@H]1O [Alfacalcidol] | 0.149 ± 0.023
C[C@H](O)C(=O)Nc1c(I)c(C(=O)NC(CO)CO)c(I)c(C(=O)NC(CO)CO)c1I [Iopamidol] | 0.338 ± 0.011
CCCCNc1cc(C(=O)O)cc(S(N)(=O)=O)c1Oc1ccccc1 [Bumetanide] | 0.333 ± 0.02
CN(C)CCCOc1nn(Cc2ccccc2)c2ccccc12 [Benzydamine hydrochloride] | 0.283 ± 0.021
CCn1nc(C(=O)O)c(=O)c2cc3c(cc21)OCO3 [Cinoxacin] | 0.0712 ± 0.0049
CCCCOC(=O)c1ccc(N)cc1 [Butamben] | 0.344 ± 0.018
C#C[C@]1(O)CC[C@H]2[C@@H]3CCC4=CCCC[C@@H]4[C@H]3CC[C@@]21C [Lynestrenol] | 0.289 ± 0.0077
CCc1c2c(nc3ccc(OC(=O)N4CCC(N5CCCCC5)CC4)cc13)-c1cc3c(c(=O)n1C2)COC(=O)[C@]3(O)CC [Irinotecan hydrochloride trihydrate] | 0.366 ± 0.018
CN(C)CCn1nnnc1SCC1=C(C(=O)O)N2C(=O)[C@@H](NC(=O)Cc3csc(N)n3)[C@H]2SC1 [Cefotiam hydrochloride] | 0.244 ± 0.049

SMILES | growth
O=S(=O)(O)c1cc(O)ccc1O [Ethamsylate] | 0.344 ± 0.022
NNC(=O)c1ccncc1 [Isoniazid] | 0.359 ± 0.022
O=C(O)/C=C/c1ccc(Cn2ccnc2)cc1 [Ozagrel hydrochloride] | 0.372 ± 0.014
NCCC[C@H](N)CC(=O)N[C@H]1CNC(=O)[C@H]([C@H]2C[C@H](O)NC(N)=N2)NC(=O)/C(=C/NC(N)=O)NC(=O)[C@H](CO)NC(=O)[C@H](CO)NC1=O [Viomycin sulfate] | 0.0681 ± 0.0071
CC1CS(=O)(=O)CCN1/N=C/c1ccc([N+](=O)[O-])o1 (stereo not given) [Nifurtimox] | 0.0644 ± 0.012
CC(C)C(=O)Nc1ccc([N+](=O)[O-])c(C(F)(F)F)c1 [Flutamide] | 0.16 ± 0.036
Nc1ccc(S(=O)(=O)Nc2cnc3ccccc3n2)cc1 [Sulfaquinoxaline sodium salt] | 0.297 ± 0.0077
Cc1cnc(NC(=O)C2=C(O)c3ccccc3S(=O)(=O)N2C)s1 [Meloxicam] | 0.221 ± 0.016
CCCc1ncc(C[n+]2ccccc2C)c(N)n1 [Amprolium hydrochloride] | 0.376 ± 0.028
COc1cc(C(=O)OCCCN2CCCN(CCCOC(=O)c3cc(OC)c(OC)c(OC)c3)CC2)cc(OC)c1OC [Dilazep dihydrochloride] | 0.316 ± 0.029
CC(C)(O/N=C(\C(=O)N[C@@H]1C(=O)N2C(C(=O)[O-])=C(C[n+]3ccccc3)CS[C@H]12)c1csc(N)n1)C(=O)O [Ceftazidime pentahydrate] | 0.0727 ± 0.0092
O=C(c1ccc(OCCN2CCCCC2)cc1)c1c(-c2ccc(O)cc2)sc2cc(O)ccc12 [Raloxifene hydrochloride] | 0.0554 ± 0.0018
CS(=O)(=O)c1ccc([C@@H](O)[C@@H](CO)NC(=O)C(Cl)Cl)cc1 [Thiamphenicol] | 0.086 ± 0.0081
CN(C)CC/C=C1\c2ccccc2CSc2ccccc21 [Dosulepin hydrochloride] | 0.308 ± 0.0073
CCOc1nc2cccc(C(=O)O)c2n1Cc1ccc(-c2ccccc2-c2nnn[nH]2)cc1 [Candesartan] | 0.355 ± 0.0055
CCc1cc(C(N)=S)ccn1 [Ethionamide] | 0.334 ± 0.02
CN(C)CCCC1(c2ccc(F)cc2)OCc2cc(C#N)ccc21 (stereo not given) [Citalopram Hydrobromide] | 0.321 ± 0.017
Cn1c(=O)c2c(ncn2C)n(C)c1=O [Caffeine] | 0.369 ± 0.006
COc1ccc(C(=O)NCc2ccc(OCCN(C)C)cc2)cc1OC [Itopride] | 0.349 ± 0.0081
Cn1cnc([N+](=O)[O-])c1Sc1ncnc2[nH]cnc12 [Azathioprine] | 0.175 ± 0.0061
